In PubChem BioAssay (NCI):
The panel holds about 83,000 compounds, 20% with a hit somewhere; the sample as a whole holds those more often.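 In brief: 96-well plates, 48 h treatment, single concentration, percent growth endpoint.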 A number with no mark means an inactive call. Calls of active or inactive are those of the source. Rule for the calls: active = growth percent below 10; inactive = the rest.

What was measured:
Experiment in all cases: NCI-60 one-dose screen, 48 h (100 = growth as untreated, 0 = no growth, -100 = all killed)
Details in all cases: 10 µM unless noted
DU-145 prostate = tested on: DU-145 prostate
K-562 leukemia = tested on: K-562 leukemia
MALME-3M melanoma = tested on: MALME-3M melanoma
MDA-MB-231 breast = tested on: MDA-MB-231 breast
RXF 393 renal = tested on: RXF 393 renal
SF-268 CNS = tested on: SF-268 CNS
SF-539 CNS = tested on: SF-539 CNS
UACC-257 melanoma = tested on: UACC-257 melanoma
M14 melanoma = tested on: M14 melanoma
HCT-15 colon = tested on: HCT-15 colon
HT29 colon = tested on: HT29 colon
SNB-75 CNS = tested on: SNB-75 CNS
SNB-19 CNS = tested on: SNB-19 CNS
U251 CNS = tested on: U251 CNS
PC-3 prostate = tested on: PC-3 prostate
SK-MEL-5 melanoma = tested on: SK-MEL-5 melanoma
UACC-62 melanoma = tested on: UACC-62 melanoma
LOX IMVI melanoma = tested on: LOX IMVI melanoma
SK-MEL-28 melanoma = tested on: SK-MEL-28 melanoma

Row | Structure (SMILES) | growth (DU-145 prostate) | growth (K-562 leukemia) | growth (MALME-3M melanoma) | growth (MDA-MB-231 breast) | growth (RXF 393 renal) | growth (SF-268 CNS) | growth (SF-539 CNS) | growth (UACC-257 melanoma) | growth (M14 melanoma) | growth (HCT-15 colon) | growth (HT29 colon) | growth (SNB-75 CNS) | growth (SNB-19 CNS) | growth (U251 CNS) | growth (PC-3 prostate) | growth (SK-MEL-5 melanoma) | growth (UACC-62 melanoma) | growth (LOX IMVI melanoma) | growth (SK-MEL-28 melanoma)
1 | O=C(NO)c1ccc(NCc2csc3ccccc23)cc1 | 54.3% | 62% | 60.8% | 60.9% | 71.2% | 68.8% | 70.3% | 70.2% | 59.4% | 39% | 79.2% | 56% | 69.5% | 57.4% | 52.4% | 74.4% | 57.8% | 71.6% | 91.2%
2 | CCCC(CCC)NCC(O)c1cc(-c2ccc(C(F)(F)F)cc2)nc(C(F)(F)F)c1 (stereo not given) | -26.2% (active) | -51.1% (active) | -63.7% (active) | -66.9% (active) | -97% (active) | -40.5% (active) | -72.2% (active) | -76.9% (active) | -74.8% (active) | -62.4% (active) | -74% (active) | -3.88% (active) | 8.92% (active) | -96.6% (active) | -47.3% (active) | -94% (active) | -68.1% (active) | -64.2% (active) | -41.9% (active)
3 | CC1=C(C(=O)Nc2ccc(F)cc2)C(c2ccccc2)C2=C(CC(C)(C)CC2=O)N1 (stereo not given) | 95.2% | 56% | 89.8% | 70% | 96.4% | 82.6% | 79.5% | 83.6% | 82.6% | 77.8% | 96.3% | 65.8% | 87.4% | 69.8% | 54.6% | 38.2% | 55.6% | 79% | 68%
4 | Oc1[nH]c2ccc(Cl)cc2c1/C=c1/ccc2c(c1)N=C(c1ccc(F)cc1)N=2 | 86.3% | 16.4% | -3.95% (active) | 63.1% | 63.4% | 77.2% | 92.2% | 70.1% | 30.4% | 19.3% | 62.4% | 55.6% | 69% | 72% | 48.5% | 59.3% | 69% | 46.1% | 53.7%
5 | C#CC[C@@H]1C[C@]2(C)[C@H]3CC[C@@H]4[C@H]5C(C(=C)C)CC[C@]5(C(=O)NCCN(CCN)CCN)CC[C@@]4(C)[C@]3(C)CC[C@H]2C(C)(C)[C@H]1OC(C)=O (stereo not given in full) | 95.1% | 2.56% (active) | 85.7% | 33% | -66.1% (active) | 87.6% | 95.2% | 109% | 91.3% | -52.9% (active) | 46.8% | 103% | 69.8% | -28.4% (active) | 79.9% | 96.5% | 103% | 65.5% | 105%
6 | CCCCCCCCCCCCCC[N+](C)(C)CCCCCCCCCCCCCC | 97.9% | 30.5% | 50.1% | 78.9% | 2.29% (active) | 70.8% | 77.2% | 82.5% | 75.4% | 75.1% | 30.5% | 62.9% | 70.4% | 44.7% | 12.6% | 69.4% | 42.6% | 51.8% | 89.3%
7 | CCNC(=S)N(Cc1ccccc1)Cc1ccccc1 | 124% | 100% | 105% | 116% | 126% | 116% | 104% | 98.7% | 108% | 111% | 98.8% | 103% | 123% | 96.4% | 95.3% | 101% | 91.7% | 112% | 110%
8 | CC(C)CC(NC(=O)C(CCCN=C(N)N)NC(=O)OCc1ccccc1)C(=O)NC(CNC(=O)/C=C/c1ccccc1)C(C)C (stereo not given) | 107% | 92.3% | 107% | 109% | 107% | 107% | 96.4% | 107% | 106% | 96.5% | 109% | 84.5% | 99.9% | 106% | 89.2% | 106% | 102% | 94.8% | 93.5%
9 | COc1ccc(-c2n[nH]nc2-c2cc(OC)c3c(c2)OCO3)cc1 | -4.79% (active) | -11% (active) | 34% | -25.9% (active) | 19.1% | 16.7% | -39.7% (active) | 68% | 8.15% (active) | 6.08% (active) | -9.19% (active) | 25.4% | 48.7% | 1.06% (active) | -7.05% (active) | -1.56% (active) | 28% | -4.34% (active) | 46.3%
10 | Clc1cc(Br)ccc1-c1ccc(CNCC2CCNCC2)o1 | 62.4% | 18.9% | -4.35% (active) | 50.8% | 64.8% | 45% | 29.6% | 79.6% | 55.2% | 55.1% | 31.7% | 9.93% (active) | 42.1% | 16.9% | 54.1% | 61.5% | 59.4% | 23.4% | 42.3%
11 | CC(=O)O[C@H]1[C@H](CC#CC#CC[C@@H]2C[C@]3(C)[C@H]4CC=C5[C@H]6[C@@H](C)[C@H](C)CC[C@]6(C(=O)NCCCCCCCCN)CC[C@@]5(C)[C@]4(C)CC[C@H]3C(C)(C)[C@H]2OC(C)=O)C[C@]2(C)[C@H]3CC=C4[C@H]5[C@@H](C)[C@H](C)CC[C@]5(C(=O)NCCCCCCCCN)CC[C@@]4(C)[C@]3(C)CC[C@H]2C1(C)C | 110% | 108% | 105% | 103% | 94.6% | 102% | 94.1% | 106% | 102% | 108% | 98.2% | 94.7% | 107% | 98.2% | 92.8% | 105% | 112% | 96.9% | 124%
12 | CC1=C(C(=O)Nc2ccc(F)cc2)C(c2ccc(Cl)cc2)C2=C(CC(C)(C)CC2=O)N1 (stereo not given) | 105% | 74% | 160% | 82% | 96.4% | 86.3% | 94% | 95.3% | 98.5% | 84.6% | 98% | 66% | 86% | 81.6% | 61.7% | 75.9% | 77.4% | 87.8% | 82.6%
13 | Cc1cc(-c2nnc(/C=C/c3ccc4c(c3)OCO4)o2)n[nH]1 | 83.4% | 23.5% | 49.4% | 54.4% | 85.5% | 74.9% | 46.3% | 78.1% | 46.3% | 44.3% | 23% | 51.3% | 86.8% | 85.1% | 74.3% | 70.9% | 69.5% | 52.5% | 71.5%
14 | COc1ccc(C(=O)C(C#N)c2cc(OC)c(OC)c(OC)c2)cc1 (stereo not given) | 114% | 98.1% | 106% | 115% | 103% | 114% | 93.8% | 97.4% | 102% | 102% | 99.2% | 90.7% | 108% | 98.2% | 99% | 102% | 105% | 97.8% | 104%
15 | C#CC[C@@H]1C[C@]2(C)[C@H]3CC[C@@H]4[C@H]5C(C(=C)C)CC[C@]5(C(=O)NCCCCCCCCN)CC[C@@]4(C)[C@]3(C)CC[C@H]2C(C)(C)[C@H]1OC(C)=O (stereo not given in full) | 75.3% | -41.8% (active) | 111% | 67.9% | 71.5% | 91.2% | 88.3% | 119% | 102% | 67.5% | 30.5% | 80.3% | 92.1% | 71.1% | 55.3% | 98% | 108% | 55% | 113%
